This passage reports compound max-min signal, glutamate response, % of max and glutamate slope, % of max results from PubChem BioAssay AID1259245 (Vanderbilt High Throughput Screening Facility, 2017).

Among all 40,000 compounds or so, about 1,400 (3.5%) were called active.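 The calls were made as follows: active = any of four per-well response measures lying three or more SD from its plate-wide compound average, in either direction; inactive = the rest, inconclusive results apart.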 Many of the other results were omitted from the sample, so actives are more common in it than they were.

The target in this assay is Voltage-dependent calcium channel gamma-2 subunit (Mus musculus) + Glutamate receptor 2 (Rattus norvegicus) (UniProt O88602+P19491). Kind of assay: AMPAR-TARP gamma-2 complex positive or negative modulation – cell-based, membrane potential dye, primary screen (AID 1259245). Particulars: HEK293 GluA2+stargazin, membrane potential dye (FDSS), glutamate EC50, at 30 µM, hits were called plate by plate, in both directions; compound max-min signal: compound-alone response (agonism); glutamate slope, % of max: measured here: glutamate response slope, % max.
Voltage-dependent calcium channel gamma-2 subunit (Mus musculus) + Glutamate receptor 2 (Rattus norvegicus), sequence (O88602 whole entry, looked up): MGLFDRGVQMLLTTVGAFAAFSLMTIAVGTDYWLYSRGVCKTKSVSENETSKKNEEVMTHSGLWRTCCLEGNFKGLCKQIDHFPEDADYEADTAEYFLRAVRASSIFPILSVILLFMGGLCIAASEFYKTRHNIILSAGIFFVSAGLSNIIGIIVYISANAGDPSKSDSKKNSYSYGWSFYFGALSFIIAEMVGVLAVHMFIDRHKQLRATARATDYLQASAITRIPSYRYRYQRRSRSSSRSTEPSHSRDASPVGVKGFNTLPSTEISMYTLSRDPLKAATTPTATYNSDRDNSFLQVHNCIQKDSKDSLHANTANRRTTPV
Voltage-dependent calcium channel gamma-2 subunit (Mus musculus) + Glutamate receptor 2 (Rattus norvegicus), sequence (P19491 whole entry, looked up): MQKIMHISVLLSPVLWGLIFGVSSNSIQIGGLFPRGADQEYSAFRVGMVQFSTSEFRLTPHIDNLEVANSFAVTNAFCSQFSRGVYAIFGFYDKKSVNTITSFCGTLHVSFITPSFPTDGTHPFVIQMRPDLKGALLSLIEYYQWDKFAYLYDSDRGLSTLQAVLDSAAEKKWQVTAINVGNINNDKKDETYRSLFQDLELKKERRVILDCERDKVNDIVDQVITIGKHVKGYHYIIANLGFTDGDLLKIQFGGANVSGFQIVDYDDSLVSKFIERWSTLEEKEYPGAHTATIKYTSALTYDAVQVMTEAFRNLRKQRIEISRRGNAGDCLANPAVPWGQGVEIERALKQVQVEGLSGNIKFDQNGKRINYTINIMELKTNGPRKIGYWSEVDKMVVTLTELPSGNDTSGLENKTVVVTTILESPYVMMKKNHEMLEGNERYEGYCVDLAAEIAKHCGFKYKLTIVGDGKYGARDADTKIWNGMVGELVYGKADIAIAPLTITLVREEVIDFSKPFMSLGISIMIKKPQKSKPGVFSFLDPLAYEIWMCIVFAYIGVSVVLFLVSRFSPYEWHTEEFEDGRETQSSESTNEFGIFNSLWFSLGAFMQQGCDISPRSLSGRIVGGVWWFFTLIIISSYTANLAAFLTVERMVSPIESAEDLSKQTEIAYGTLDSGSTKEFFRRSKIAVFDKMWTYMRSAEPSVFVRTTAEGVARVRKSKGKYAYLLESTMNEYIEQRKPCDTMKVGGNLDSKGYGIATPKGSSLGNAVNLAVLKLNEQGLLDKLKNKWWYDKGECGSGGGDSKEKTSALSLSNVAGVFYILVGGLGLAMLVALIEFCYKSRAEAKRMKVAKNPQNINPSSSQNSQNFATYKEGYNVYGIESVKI
For `Cc1nc(NC(=O)c2ccc3c(c2)CCCC3)sc1C`, the compound max-min signal amounted to 0.129; the glutamate response, % of max was 29.7% (inactive); the glutamate slope, % of max is 50.6%.

As to `Cc1nc2ccccn2c1C(=O)NCC(O)(c1ccccc1)C(F)(F)F` (stereo not drawn), the compound max-min signal stood at 0.141; the glutamate response, % of max is 14.1% (inactive); the glutamate slope, % of max is 49.7%.

`COc1ccc(NC(C)=O)cc1NC(=O)c1ccc(=O)[nH]n1`: the compound max-min signal is 0.159; the glutamate response, % of max was 38.5% (active); the glutamate slope, % of max was 57.1%.

For `COc1ccc(NC(=O)CCc2sc(C)nc2-c2cccs2)cc1OC`, the compound max-min signal was found to be 0.123; the glutamate response, % of max is 37.8% (inactive); the glutamate slope, % of max was found to be 60.9%.

As for `CCOC(=O)CNC(=O)C(=O)c1c(C)[nH]c2ccccc12`, the compound max-min signal was found to be 0.14; the glutamate response, % of max was 51.3% (inactive); the glutamate slope, % of max is 67.4%.

As to `COc1cc(OC)cc(C(=O)Nc2nnc(-c3cc(OC)c(OC)c(OC)c3)o2)c1`, the compound max-min signal is 0.259; the glutamate response, % of max is 56.5% (active); the glutamate slope, % of max was found to be 83.8%.

Take `COC(=O)c1ccc(CSc2cc(N3CCN(c4ccccc4F)CC3)ncn2)o1`: the compound max-min signal was determined as 0.0593; the glutamate response, % of max is 58.6% (active); the glutamate slope, % of max stood at 59.5%.

`CCOC(=O)c1csc(NC(=O)Cn2cnc(C)cc2=O)n1`: the compound max-min signal is 0.0863; the glutamate response, % of max was 36.3% (inactive); the glutamate slope, % of max came to 51.4%.

Turning to `Cc1nn(CCNC(=O)c2cccc([N+](=O)[O-])c2)c(C)c1Cl`, the compound max-min signal was found to be 0.133; the glutamate response, % of max was 50.5% (inactive); the glutamate slope, % of max was determined as 65.4%.

Regarding `O=C(NC(=S)Nc1ccc(S(=O)(=O)N2CCOCC2)cc1)c1sc2ccccc2c1Cl`, the compound max-min signal was found to be 0.0349; the glutamate response, % of max is 29.8% (inactive); the glutamate slope, % of max came out at 52.2%.

For `Cn1nc(NC(=O)c2ccc3c(c2)OCO3)c2c1NC(=O)CC2c1cccs1` (stereo not drawn), the compound max-min signal is 0.101; the glutamate response, % of max was 34.8% (inactive); the glutamate slope, % of max amounted to 53.9%.

As for `O=C(NCCn1ncc2c(N3CCOCC3)ncnc21)c1ccc2c(c1)OCO2`, the compound max-min signal was 0.0657; the glutamate response, % of max was 28.9% (inactive); the glutamate slope, % of max amounted to 49.6%.

With `COc1ccc(N2C(=O)/C(=C/c3ccncc3)SC2=S)cc1`, the compound max-min signal turned out to be 0.061; the glutamate response, % of max is 31.6% (inactive); the glutamate slope, % of max worked out at 49.4%.

For the compound `O=C(Nc1cccc(N2CCCCC2=O)c1)c1cc([N+](=O)[O-])ccc1Cl`, the compound max-min signal worked out at 0.113; the glutamate response, % of max is 24.4% (inactive); the glutamate slope, % of max was 52.2%.

Regarding `Cc1ccc(N2CCN(C(=O)COc3nccc(C)n3)CC2)nn1`, the compound max-min signal came out at 0.0842; the glutamate response, % of max is 38.9% (inactive); the glutamate slope, % of max stood at 61.3%.

For `CCc1ccc(NC(=O)Cn2c(=O)c3c(N4CCN(C(C)=O)CC4)ccnc3n(C)c2=O)cc1`, the compound max-min signal was 0.159; the glutamate response, % of max is 32.2% (active); the glutamate slope, % of max was 55.8%.

Turning to `COc1ccc2nc(N(CCN3CCOCC3)C(=O)c3cc4cc([N+](=O)[O-])ccc4s3)sc2c1`, the compound max-min signal came to 0.0573; the glutamate response, % of max was 31% (inactive); the glutamate slope, % of max was 45.5%.

Regarding `CCOC(=O)N1CCN(/C=C2\Oc3c(ccc(O)c3C)C2=O)CC1`, the compound max-min signal is 0.132; the glutamate response, % of max is 21.6% (inactive); the glutamate slope, % of max stood at 32.3%.

As to `COc1cc([N+](=O)[O-])ccc1NC(=O)c1ccccc1NS(=O)(=O)c1ccccc1`, the compound max-min signal turned out to be 0.141; the glutamate response, % of max was 22.1% (active); the glutamate slope, % of max stood at 34.2%.

In the case of `COc1ccc(C)cc1S(=O)(=O)Nc1cc(Cl)ccc1O`, the compound max-min signal amounted to 0.201; the glutamate response, % of max is 17.5% (active); the glutamate slope, % of max came to 33.4%.

As for `O=C(NCCn1ncc2c(N3CCN(c4ccccc4)CC3)ncnc21)c1cccs1`, the compound max-min signal came out at 0.0478; the glutamate response, % of max is 45.6% (inactive); the glutamate slope, % of max amounted to 68.2%.

As to `O=C1/C(=C/c2cccnc2)SC(=S)N1c1ccc2c(c1)OCCO2`, the compound max-min signal stood at 0.116; the glutamate response, % of max was 41.7% (inactive); the glutamate slope, % of max was found to be 65.3%.

In the case of `CC(O)(CNC(=O)/C=C/c1ccccc1)c1ccccc1` (stereo not drawn), the compound max-min signal came to 0.0976; the glutamate response, % of max is 44.2% (inactive); the glutamate slope, % of max was 61.2%.

As to `O=C(NCC1(c2cccs2)CC1)Nc1c(F)cccc1F`, the compound max-min signal was 0.107; the glutamate response, % of max was 24.4% (inactive); the glutamate slope, % of max was determined as 44%.

As to `O=C(NCCN1CCOC(c2ccccc2)C1)c1c(F)cccc1F` (stereo not drawn), the compound max-min signal turned out to be 0.0396; the glutamate response, % of max is 14.5% (inactive); the glutamate slope, % of max was 32.8%.

As for `COc1ccc(CC(=O)NCCOc2cc(C)cc(C)c2)cc1OC`, the compound max-min signal worked out at 0.0873; the glutamate response, % of max was 52% (inactive); the glutamate slope, % of max was determined as 63.4%.

With `COC(=O)Cn1c(=O)c2c(nc3n(-c4ccccc4C)c(C)c(C)n23)n(C)c1=O`, the compound max-min signal was 0.0754; the glutamate response, % of max was 36.6% (inactive); the glutamate slope, % of max was 56.4%.

Regarding `CC(=O)N1CC(C(=O)Nc2cccc3nsnc23)C1`, the compound max-min signal is 0.0775; the glutamate response, % of max was 30.1% (inactive); the glutamate slope, % of max was determined as 49.8%.

Consider `O=C(Nc1ccc2c(c1)OCO2)c1ccc(S(=O)(=O)N2CCCCCC2)cc1`, for which the compound max-min signal was determined as 0.123; the glutamate response, % of max was 36.1% (inactive); the glutamate slope, % of max was found to be 60.4%.

Take `O=C(CCCS(=O)(=O)c1ccc(F)cc1)Nc1cccc2c1C(=O)NC2=O`: the compound max-min signal came out at 0.0985; the glutamate response, % of max is 41.1% (inactive); the glutamate slope, % of max is 66.5%.

`O=C(/C=C/c1cccs1)NCC1CCN(C(=O)COc2ccccc2)CC1`: the compound max-min signal worked out at 0.0649; the glutamate response, % of max was 42% (inactive); the glutamate slope, % of max amounted to 61.3%.

As for `O=S(=O)(Cc1ccc(Cl)cc1)c1ccc(NCc2ccccc2)nn1`, the compound max-min signal came to 0.0863; the glutamate response, % of max is 49.2% (inactive); the glutamate slope, % of max worked out at 64.8%.

For `Cc1cc(S(=O)(=O)NCC2(O)CCCC2)ccc1F`, the compound max-min signal came to 0.0902; the glutamate response, % of max is 36% (inactive); the glutamate slope, % of max is 60.8%.

For `COc1ccc(S(=O)(=O)Nc2ccc(N3CCCCS3(=O)=O)cc2)cc1F`, the compound max-min signal came out at 0.0701; the glutamate response, % of max is 25.7% (inactive); the glutamate slope, % of max is 44.9%.

Regarding `CC(C)Sc1ccc(C(=O)Nc2nc(-c3ccccn3)cs2)cc1`, the compound max-min signal amounted to 0.135; the glutamate response, % of max is -1.73% (active); the glutamate slope, % of max amounted to 2.45%.

For `CCCNC(=O)Cn1c(=O)c2c(N3CCN(C(=O)c4ccco4)CC3)c(C)cnc2n(C)c1=O`, the compound max-min signal worked out at 0.127; the glutamate response, % of max was 48.2% (inactive); the glutamate slope, % of max was 70%.
